# Data: the supplement of paper PMC11732987, “Enantioselective OTUD7B fragment discovery through chemoproteomics screening and high-throughput optimisation” (Communications Chemistry, 2025)
# A number with no mark means an inactive call.
# Columns and labels:
# Test in all cases: log2 ratio of Biotin-Ahx-Ub-VS probe labelling (fragment/DMSO); higher = less target engagement (more negative = stronger competition), active = hit call of the paper (q ≤ 0.05, log2 ratio ≤ -1)
# Conditions in all cases: compound concentration: 200 uM; treatment time: 3 h
# ALG13 = biological target: T1, ALG13 (UniProt Q9NP73)
# T1 sequence (whole entry): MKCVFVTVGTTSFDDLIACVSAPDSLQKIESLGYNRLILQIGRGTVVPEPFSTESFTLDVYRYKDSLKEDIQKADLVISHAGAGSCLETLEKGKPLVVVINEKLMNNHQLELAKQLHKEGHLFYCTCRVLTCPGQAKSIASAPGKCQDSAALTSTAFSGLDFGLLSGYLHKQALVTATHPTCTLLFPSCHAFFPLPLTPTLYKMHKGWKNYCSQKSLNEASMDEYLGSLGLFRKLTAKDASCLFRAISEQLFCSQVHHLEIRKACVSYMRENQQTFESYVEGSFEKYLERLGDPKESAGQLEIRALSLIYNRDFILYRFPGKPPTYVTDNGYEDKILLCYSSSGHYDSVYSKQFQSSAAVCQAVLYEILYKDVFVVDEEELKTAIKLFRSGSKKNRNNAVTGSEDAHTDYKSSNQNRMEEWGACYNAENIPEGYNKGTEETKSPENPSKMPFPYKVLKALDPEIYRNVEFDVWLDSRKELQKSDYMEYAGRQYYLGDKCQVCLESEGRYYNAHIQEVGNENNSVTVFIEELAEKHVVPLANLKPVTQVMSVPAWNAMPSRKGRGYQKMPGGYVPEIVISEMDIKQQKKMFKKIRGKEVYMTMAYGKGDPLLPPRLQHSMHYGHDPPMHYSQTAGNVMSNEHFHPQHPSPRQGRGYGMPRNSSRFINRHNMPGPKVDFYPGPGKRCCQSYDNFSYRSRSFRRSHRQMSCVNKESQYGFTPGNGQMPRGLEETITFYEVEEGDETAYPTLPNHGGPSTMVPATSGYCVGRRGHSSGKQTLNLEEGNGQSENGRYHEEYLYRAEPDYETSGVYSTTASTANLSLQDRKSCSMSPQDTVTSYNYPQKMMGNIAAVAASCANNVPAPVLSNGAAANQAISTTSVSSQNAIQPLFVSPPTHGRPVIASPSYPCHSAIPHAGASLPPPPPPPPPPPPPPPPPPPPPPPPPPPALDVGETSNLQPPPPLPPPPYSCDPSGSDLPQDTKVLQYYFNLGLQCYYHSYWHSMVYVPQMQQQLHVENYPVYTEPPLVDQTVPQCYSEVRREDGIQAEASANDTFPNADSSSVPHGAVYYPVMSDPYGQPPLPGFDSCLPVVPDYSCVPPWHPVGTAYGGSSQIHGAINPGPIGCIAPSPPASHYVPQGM
# In short: (§1)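 Using Biotin-Ahx-Ub-VS at 0.5 µM final for 1 h, DUBs were labelled in HEK293T lysate (495 µg per sample) that had first been treated in triplicate with fragment at 200 µM or vehicle for 3 h. NeutrAvidin enrichment, LysC and trypsin digestion and diaPASEF LC-MS/MS followed. Spectronaut label-free quantities were global-median-normalised. Values are average log2 fragment/vehicle ratios by unpaired t-test, using proteins with ≥2 unique peptides.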
# ATXN3 = ATXN3 (UniProt P54252)
# In short: as §1
# BAP1 = biological target: T2, BAP1 (UniProt Q92560)
# T2 sequence (whole entry): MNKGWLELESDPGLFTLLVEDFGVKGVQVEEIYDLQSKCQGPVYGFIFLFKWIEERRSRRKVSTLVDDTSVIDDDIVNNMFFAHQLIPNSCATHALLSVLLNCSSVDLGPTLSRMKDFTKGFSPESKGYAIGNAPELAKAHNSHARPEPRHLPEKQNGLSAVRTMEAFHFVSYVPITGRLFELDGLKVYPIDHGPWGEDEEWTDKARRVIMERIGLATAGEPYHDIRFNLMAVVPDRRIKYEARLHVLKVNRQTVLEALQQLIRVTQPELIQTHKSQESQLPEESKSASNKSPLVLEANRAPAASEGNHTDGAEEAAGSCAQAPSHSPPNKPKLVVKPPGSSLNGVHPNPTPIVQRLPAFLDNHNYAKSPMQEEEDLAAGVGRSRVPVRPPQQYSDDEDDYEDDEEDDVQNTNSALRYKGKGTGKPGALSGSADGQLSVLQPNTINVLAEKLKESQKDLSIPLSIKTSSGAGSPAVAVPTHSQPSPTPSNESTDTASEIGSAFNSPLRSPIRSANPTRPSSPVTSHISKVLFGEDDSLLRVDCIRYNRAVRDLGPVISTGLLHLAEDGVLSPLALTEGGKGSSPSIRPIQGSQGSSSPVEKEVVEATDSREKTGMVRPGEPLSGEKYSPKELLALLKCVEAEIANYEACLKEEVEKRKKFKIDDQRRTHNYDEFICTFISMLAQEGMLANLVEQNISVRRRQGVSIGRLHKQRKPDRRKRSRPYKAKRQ
# In short: as §1
# EIF3F = EIF3F (UniProt O00303)
# In short: as §1
# EIF3H = EIF3H (UniProt O15372)
# In short: as §1
# FAM105A = biological target: T3, FAM105A (UniProt Q9NUU6)
# T3 sequence (whole entry): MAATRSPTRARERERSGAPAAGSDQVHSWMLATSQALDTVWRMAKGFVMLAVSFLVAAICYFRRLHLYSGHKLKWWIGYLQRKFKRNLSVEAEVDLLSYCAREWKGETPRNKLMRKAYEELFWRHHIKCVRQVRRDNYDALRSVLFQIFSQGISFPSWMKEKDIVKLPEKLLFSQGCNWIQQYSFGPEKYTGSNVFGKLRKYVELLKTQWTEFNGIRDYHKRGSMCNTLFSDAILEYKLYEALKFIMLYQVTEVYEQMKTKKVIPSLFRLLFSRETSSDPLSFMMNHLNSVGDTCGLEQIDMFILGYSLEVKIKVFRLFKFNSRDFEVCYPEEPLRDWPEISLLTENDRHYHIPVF
# In short: as §1
# OTUB1 = OTUB1 (UniProt Q96FW1)
# In short: as §1
# OTUD4 = biological target: T4, OTUD4 (UniProt Q01804)
# T4 sequence (whole entry): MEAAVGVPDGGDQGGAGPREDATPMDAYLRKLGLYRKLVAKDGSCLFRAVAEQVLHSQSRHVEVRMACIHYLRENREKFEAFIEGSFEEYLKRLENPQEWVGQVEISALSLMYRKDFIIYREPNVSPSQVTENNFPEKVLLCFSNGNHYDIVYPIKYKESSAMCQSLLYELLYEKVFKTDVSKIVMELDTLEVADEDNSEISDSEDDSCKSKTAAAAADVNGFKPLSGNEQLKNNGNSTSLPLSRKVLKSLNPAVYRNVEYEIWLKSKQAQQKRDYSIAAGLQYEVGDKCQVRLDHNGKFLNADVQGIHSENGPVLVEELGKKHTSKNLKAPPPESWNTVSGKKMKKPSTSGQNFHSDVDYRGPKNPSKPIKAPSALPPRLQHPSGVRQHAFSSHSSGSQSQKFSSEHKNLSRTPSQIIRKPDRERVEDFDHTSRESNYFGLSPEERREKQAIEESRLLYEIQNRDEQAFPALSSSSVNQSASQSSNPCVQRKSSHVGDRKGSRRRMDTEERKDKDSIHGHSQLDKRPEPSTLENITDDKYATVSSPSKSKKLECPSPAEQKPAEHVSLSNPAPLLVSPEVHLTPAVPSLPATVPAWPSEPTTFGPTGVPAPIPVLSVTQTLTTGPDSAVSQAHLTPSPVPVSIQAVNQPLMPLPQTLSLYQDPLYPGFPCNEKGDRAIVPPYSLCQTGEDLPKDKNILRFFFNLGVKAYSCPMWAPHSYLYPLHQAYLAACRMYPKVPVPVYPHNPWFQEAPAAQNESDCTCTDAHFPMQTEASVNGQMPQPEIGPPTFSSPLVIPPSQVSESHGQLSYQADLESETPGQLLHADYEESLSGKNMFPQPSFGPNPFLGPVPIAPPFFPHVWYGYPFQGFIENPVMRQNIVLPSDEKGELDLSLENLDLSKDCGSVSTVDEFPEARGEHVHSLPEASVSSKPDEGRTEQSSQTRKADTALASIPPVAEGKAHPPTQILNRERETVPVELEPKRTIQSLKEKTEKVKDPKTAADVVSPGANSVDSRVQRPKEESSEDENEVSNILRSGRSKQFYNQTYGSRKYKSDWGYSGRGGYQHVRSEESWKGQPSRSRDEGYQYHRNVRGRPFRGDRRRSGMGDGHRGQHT
# In short: as §1
# OTUD5 = biological target: T5, OTUD5 (UniProt Q96G74)
# T5 sequence (whole entry): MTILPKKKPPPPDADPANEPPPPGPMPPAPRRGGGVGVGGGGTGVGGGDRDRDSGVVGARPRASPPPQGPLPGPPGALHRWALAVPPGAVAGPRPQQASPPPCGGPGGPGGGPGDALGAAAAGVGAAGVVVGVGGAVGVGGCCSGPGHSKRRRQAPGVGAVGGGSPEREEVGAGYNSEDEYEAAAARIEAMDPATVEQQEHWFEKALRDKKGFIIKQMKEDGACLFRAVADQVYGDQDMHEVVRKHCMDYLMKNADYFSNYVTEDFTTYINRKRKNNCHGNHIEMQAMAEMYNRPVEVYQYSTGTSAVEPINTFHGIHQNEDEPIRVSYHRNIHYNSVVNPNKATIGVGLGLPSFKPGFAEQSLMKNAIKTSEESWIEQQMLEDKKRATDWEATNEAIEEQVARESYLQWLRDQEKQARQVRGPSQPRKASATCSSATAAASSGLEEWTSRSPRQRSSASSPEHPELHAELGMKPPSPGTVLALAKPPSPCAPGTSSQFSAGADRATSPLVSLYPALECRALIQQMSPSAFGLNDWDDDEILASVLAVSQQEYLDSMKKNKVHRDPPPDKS
# In short: as §1
# Chain of OTUB1 (Q96FW1 whole entry): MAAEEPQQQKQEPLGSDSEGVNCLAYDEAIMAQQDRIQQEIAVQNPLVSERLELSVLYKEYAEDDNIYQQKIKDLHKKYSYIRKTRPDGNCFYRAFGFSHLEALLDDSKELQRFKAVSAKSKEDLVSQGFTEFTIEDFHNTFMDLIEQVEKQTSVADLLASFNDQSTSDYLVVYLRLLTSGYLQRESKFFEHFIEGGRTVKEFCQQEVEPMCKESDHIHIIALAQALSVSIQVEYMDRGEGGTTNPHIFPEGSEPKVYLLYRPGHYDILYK
# Chain of ATXN3 (P54252 whole entry): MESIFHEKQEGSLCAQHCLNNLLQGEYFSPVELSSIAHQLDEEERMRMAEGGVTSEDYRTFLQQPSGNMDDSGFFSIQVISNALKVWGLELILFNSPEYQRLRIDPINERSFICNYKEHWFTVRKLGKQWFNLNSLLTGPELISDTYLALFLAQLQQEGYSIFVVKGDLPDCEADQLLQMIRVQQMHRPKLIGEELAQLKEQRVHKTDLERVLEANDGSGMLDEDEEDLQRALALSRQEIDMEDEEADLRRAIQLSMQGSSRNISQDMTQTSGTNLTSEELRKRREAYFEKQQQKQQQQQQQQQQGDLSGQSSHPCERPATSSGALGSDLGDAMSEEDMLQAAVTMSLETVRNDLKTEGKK
# Chain of EIF3F (O00303 whole entry): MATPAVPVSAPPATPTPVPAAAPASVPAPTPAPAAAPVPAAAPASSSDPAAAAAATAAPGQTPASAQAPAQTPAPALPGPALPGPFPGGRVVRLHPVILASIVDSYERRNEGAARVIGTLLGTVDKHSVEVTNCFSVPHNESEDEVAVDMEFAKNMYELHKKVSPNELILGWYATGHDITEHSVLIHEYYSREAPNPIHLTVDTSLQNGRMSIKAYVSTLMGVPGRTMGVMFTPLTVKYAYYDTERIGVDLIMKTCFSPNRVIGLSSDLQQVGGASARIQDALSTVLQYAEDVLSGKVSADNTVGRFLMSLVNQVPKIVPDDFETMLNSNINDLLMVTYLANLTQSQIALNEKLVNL
# Chain of EIF3H (O15372 whole entry): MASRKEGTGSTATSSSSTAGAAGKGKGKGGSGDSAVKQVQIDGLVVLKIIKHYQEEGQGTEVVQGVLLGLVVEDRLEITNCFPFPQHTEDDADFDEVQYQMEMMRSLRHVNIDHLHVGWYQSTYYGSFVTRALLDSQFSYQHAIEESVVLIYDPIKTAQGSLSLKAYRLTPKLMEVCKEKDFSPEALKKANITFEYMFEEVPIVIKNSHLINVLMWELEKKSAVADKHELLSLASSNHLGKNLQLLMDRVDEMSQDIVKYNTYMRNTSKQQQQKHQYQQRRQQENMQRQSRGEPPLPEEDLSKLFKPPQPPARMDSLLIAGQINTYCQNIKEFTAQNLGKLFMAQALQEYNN
structure (smiles),measurement,setting,value
COc1ccc(C2CCCN2C(=O)CCl)c(OC)c1 (centres undefined),log2 ratio of Biotin-Ahx-Ub-VS probe labelling,ALG13,-0.266
same,log2 ratio of Biotin-Ahx-Ub-VS probe labelling,ATXN3,-0.54
same,log2 ratio of Biotin-Ahx-Ub-VS probe labelling,BAP1,-3.55 (active)
same,log2 ratio of Biotin-Ahx-Ub-VS probe labelling,EIF3F,-0.23
same,log2 ratio of Biotin-Ahx-Ub-VS probe labelling,EIF3H,-0.25
same,log2 ratio of Biotin-Ahx-Ub-VS probe labelling,FAM105A,0.0093
same,log2 ratio of Biotin-Ahx-Ub-VS probe labelling,OTUB1,0.0641
same,log2 ratio of Biotin-Ahx-Ub-VS probe labelling,OTUD4,0.0731
same,log2 ratio of Biotin-Ahx-Ub-VS probe labelling,OTUD5,-0.185
